# Data from PubChem BioAssay AID686970 (National Center for Advancing Translational Sciences (NCATS), 2013).
# In all, about 360,000 compounds went through this assay and about 6,000 (1.7%) were called active. Not shown: some 8% with an inconclusive outcome. Calls come from the whole dose curve; as a rule, active = well fitted cell-killing curve with a large enough effect; inconclusive = small, poorly fitted or top-dose-only effect, or effect the other way; inactive = flat fitted curve, though single readings scatter. The sample as a whole holds a higher share of actives than the screen did.
# Assay: qHTS for induction of synthetic lethality in tumor cells producing 2HG: qHTS for the HT-1080-NT fibrosarcoma cell line;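 note: NT is the 2HG producing partner of a matched IDH1 knockdown line; nearly all actives have a fitted effect of over 55% in size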;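 for activity, negative = less viability: 0% = DMSO-treated cells and -100% = media-only wells without cells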
# Settings: HT-1080-NT fibrosarcoma viability, CellTiter-Glo ATP luminescence, 48 h; series mostly up to 46.1 µM; activity, negative = less viability: at the top concentration
# Procedure, shortened: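 750 cells/well, RPMI + 5% FBS; 2 h settle, compound pin-transfer, 48 h at 37 degrees C. CellTiter-Glo 10 min RT, luminescence. Normalized to DMSO and media-only wells.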
# Potency is the fitted concentration of half-maximal effect.
SMILES,"activity, negative = less viability",Potency
COC(=O)[C@H](CCSC)NC(=O)Nc1ccc(OC)cc1,7.07% (inactive),
Cc1ccc(-c2nc3ccccn3c2Nc2ccc(F)cc2)o1,1.52% (inactive),
COc1cccc(C(O)c2ncc(-c3ccc4ccccc4c3)[nH]2)c1 (centres undefined),-8.84% (inactive),
Cn1c(=O)c2cc(NC(=O)NCCc3cccs3)ccc2n1Cc1cccc(C(F)(F)F)c1,2.3% (inactive),
COc1ccc(-c2c(C)cc3oc(=O)cc(-c4ccccc4)c3c2C)cc1OC,7.56% (inactive),
O=C1CC(c2ccccc2)=NN1c1ccc([N+](=O)[O-])cc1,,14.6 µM (active)
Cn1c(=O)c2c(ncn2CCc2ccccc2)n(C)c1=O,10.3% (inactive),
COc1cc(C=NC2CCCCC2)ccc1O,11.8% (inactive),
CCOC(=O)c1c(NC(=O)COC(=O)c2ccc(S(=O)(=O)C(F)F)cc2)sc(C(=O)N(C)C)c1C,8.55% (inactive),
CCC(Oc1ccccc1)C(=O)OCC(=O)Nc1c(C)nn(-c2ccccc2)c1C (centres undefined),13.5% (inactive),
O=C(CC(CC(=O)c1ccccc1)c1ccco1)c1ccccc1,-6.49% (inactive),
COc1ccc(NC(=O)C2Cc3c(-c4ccc5c(c4)OCO5)ccnc3O2)cn1 (centres undefined),,5.8 µM (active)
O=C(NN=Cc1ccc2c(c1)CCC2)c1ccccc1O,0.557% (inactive),
COc1cccc(C(O)c2nc3ccccc3n2C)c1 (centres undefined),-2.98% (inactive),
CC(C)CN1C(=O)CN(S(C)(=O)=O)CC1(C)C(=O)NCc1ccccc1 (centres undefined),25.9% (inactive),
COc1ccc(S(=O)(=O)NC(=O)C2(C)CCN2C(=O)COc2ccc(Cl)cc2)cc1 (centres undefined),15.6% (inactive),
COCCCn1cc(CN2CC(N(C)C)CS2(=O)=O)nn1 (centres undefined),23.5% (inactive),
COc1ccc(C(C)(C)C)cc1NC(=O)CN(C)C1=NS(=O)(=O)c2ccccc21,-2.56% (inactive),
COC(=O)COc1cccc2c(=O)n(CC(=O)NCCc3ccc(OC)c(OC)c3)ccc12,21.4% (inactive),
COc1cc(CCN=Cc2ccccc2O)c([N+](=O)[O-])cc1OC,20.1% (inactive),
Cc1cc(Br)cn2c(Cc3ccccc3C(F)(F)F)c(-c3ccc(Cl)cc3)nc12,-3.92% (inactive),
CC(C)C[C@@H]1COc2cc(N3CCC[C@@H]3CO)ccc2S(=O)(=O)N1,5.13% (inactive),
COc1ccccc1CNC(=O)c1cc(=O)c2ccccc2o1,-4.66% (inactive),
CSc1nc2ccc(NC(=O)c3c(F)cccc3F)cc2s1,5.67% (inactive),

SMILES,"activity, negative = less viability",Potency
CCc1nnc(NC(=O)C2CCCN2S(=O)(=O)c2ccccc2)s1 (centres undefined),-5.38% (inactive),
CC(=O)Nc1ccc(C=CC(=O)c2ccc([N+](=O)[O-])cc2)cc1,7.09% (inactive),
COc1cc(C)c(CN2CCN(C(=O)CCC(=O)c3ccc(C)s3)CC2)cc1OC,0.481% (inactive),
Cn1nc(N)c2ncc(C(Cl)(Cl)Cl)nc21,-11.6% (inactive),
CC1CC(C)CN(CCCNC(=O)Cn2ncc3c([nH]c4ccccc43)c2=O)C1 (centres undefined),5.3% (inactive),
COc1ccccc1NC(=O)/C=C/C(N)=O,,8.91 µM (active)
O=C(CSc1nc2cccc(F)c2c(=O)n1-c1ccccc1)Nc1ccc2c(c1)CCC2,11.2% (inactive),
O=[N+]([O-])c1ccc(N2CCOCC2)cc1,-6.24% (inactive),
Cc1cc(C)nc(SCc2ccccc2C#N)n1,-13.3% (inactive),
Cc1ccc(S(=O)(=O)N[C@H](CO)C(C)C)cc1,18.5% (inactive),
O=C(NOCc1ccccc1)c1cccc([N+](=O)[O-])c1,1.76% (inactive),
COC(=O)[C@]12CCCCC=C1N(Cc1ccco1)C(=O)[C@H](CC(=O)NCC1CCCCC1)C2,17.1% (inactive),
CN(NS(=O)(=O)c1cccs1)c1ncc(C(F)(F)F)cc1Cl,6.3% (inactive),
CCc1ccc2nc(N(CCCN(C)C)C(=O)c3ccc4c(c3)OCCO4)sc2c1,,20.6 µM (active)
C=CCNc1nc(N)c([N+](=O)[O-])c(NC2CCCCC2)n1,0.683% (inactive),
O=C(O)C(=Cc1ccc([N+](=O)[O-])cc1)CCc1ccccc1,-1.78% (inactive),
CC(C)N1C(=O)c2ccccc2NC(=O)C1C(=O)NCc1cccs1 (centres undefined),5.09% (inactive),
Cc1cccc(C)c1NC(=O)CN(C)C(=O)CCC(=O)c1ccccc1,15.1% (inactive),
O=[N+]([O-])c1ccc(CN2CC(N3CCC(c4ccccc4)CC3)CS2(=O)=O)cc1 (centres undefined),2.9% (inactive),
CN(Cc1ccc(C(F)(F)F)cc1)C(=O)[C@H]1O[C@@H](n2cnc3c(N)ncnc32)[C@H](O)[C@@H]1O,1.31% (inactive),
Cc1ccc(S(=O)(=O)/N=C2\C=C(NS(=O)(=O)c3ccc(C)cc3)C(=O)c3ccccc32)cc1,-8.64% (inactive),
CCc1nc2c(OCCOc3ccccc3)cccn2c1N(C)C(=O)c1ccc(OC)cc1,0.153% (inactive),
C[N+](C)(C)CCNC(=O)c1c[nH]c2ccccc12,18.4% (inactive),
COc1ncnc2c1ncn2CCCNCCN1CCOCC1,17.1% (inactive),

SMILES,"activity, negative = less viability",Potency
COc1ccc(C(=O)NCC2CCCO2)cc1S(=O)(=O)NCc1ccc(Cl)cc1 (centres undefined),0.0669% (inactive),
CCc1nc(C)cn1S(=O)(=O)c1cc(OC)c(C)cc1C,-3.6% (inactive),
COc1ccc(CC(N)c2csc(NC(=O)NC(c3ccccc3)c3ccccc3)n2)cc1 (centres undefined),,23.1 µM (active)
CCCOc1ccccc1C1CC(=O)Nc2cc3c(cc21)OCO3 (centres undefined),,8.2 µM (active)
CC(C)(C)CC(=O)Nc1nnc(SCC(=O)NCc2cccs2)s1,-2.03% (inactive),
O=C(CCCN1C(=O)C(c2ccccc2)Oc2cccnc21)Nc1ccccc1Br (centres undefined),-2.47% (inactive),
Cc1ccc(C(O)c2ncc(-c3ccccc3F)[nH]2)cc1F (centres undefined),1.03% (inactive),
O=C(COc1cccc(Cl)c1)NCc1ccccc1,5.28% (inactive),
O=S(=O)(Nc1ccc(O)c2ccccc12)c1ccc(OC(F)(F)F)cc1,,23.1 µM (active)
Cc1ccc(NC(=O)N2CCC(C(=O)NCc3ccc(F)cc3)CC2)cc1,8.01% (inactive),
CN1OC[C@@H]2CN(C(=O)c3ccc(-c4ccccc4)cc3)[C@H](c3ccc(-c4cccc(F)c4)cc3)C[C@@H]21,-3.98% (inactive),
COCCCn1c(=O)/c(=C/c2ccccc2OC(C)C)s/c1=C(\C#N)C(=O)Nc1ccc(C(=O)O)cc1,-16% (inactive),
COc1cccc(C(=O)Nc2ccc(N3CCN(C(=O)c4ccco4)CC3)cc2)c1,,23.1 µM (active)
CCCNC(=O)C1(C)CCN(Cc2csc(-c3ccc(Cl)cc3)n2)C1 (centres undefined),-20.6% (inactive),
Cc1cc(Nc2ccc(C)c(C)c2)n2ncnc2n1,-4.68% (inactive),
CCCCCc1c(Cc2ccccc2)ncn1CCc1ccccc1OC,,18.4 µM (active)
COc1ccc(NC(=O)c2nc(-n3nc(C)cc3C)ccc2Cl)cc1Cl,1.16% (inactive),
O=C(NN=Cc1ccccc1O)NN=Cc1ccccc1O,,8.2 µM (active)
O=C(Nc1ccc(Cl)cc1)c1csc([C@H]2C[C@H](O)[C@@H](CO)O2)n1,-2.6% (inactive),
COc1ccc(S(=O)(=O)N(C)C[C@H]2OCc3cnnn3CCCC(=O)N([C@H](C)CO)C[C@H]2C)cc1,15.6% (inactive),
CCN(CC)C(=O)C1=C(C)N(Cc2ccccc2)C(=O)C(CC(=O)NC(c2ccccc2)c2ccccc2)C1 (centres undefined),0.296% (inactive),
O=C(O)c1cccc(NC(=O)c2cc(-c3cccc(Cl)c3)nc3ccccc23)c1,10.5% (inactive),
O=C(c1ccccc1)N1CCN(c2cc(-c3ccccc3)nc3cc(-c4cccc(Cl)c4)nn23)CC1,3.77% (inactive),
Cc1cc(=O)oc2cc(OCCC[n+]3ccccc3)ccc12,16% (inactive),

SMILES,"activity, negative = less viability",Potency
COc1ccccc1-c1cc(NC(C)=O)c2ncc(-c3ccc(F)cc3)n2c1,-9.97% (inactive),
CC(=O)c1ccc(Nc2nc(C(N)c3ccccc3)cs2)cc1 (centres undefined),-1.4% (inactive),
CCCC(O)(CCC)C(=O)NN(C(=O)CCl)c1cccc(C)c1,,6.51 µM (active)
CCCCCCCCCCOC(=O)Cn1c(COc2ccc(C)cc2)[n+](C)c2ccccc21,,18.4 µM (active)
NC(c1csc(NC(=O)Nc2cccc(C(F)(F)F)c2)n1)C1CCCCC1 (centres undefined),,8.2 µM (active)
O=C(Nc1ccc(OC(F)(F)F)cc1)c1ccc2c(c1)no[n+]2[O-],,18.4 µM (active)
COc1ccc(NC(=S)NCc2cccs2)c(OC)c1,7.46% (inactive),
CC1(C)OC(=O)C2=C(C[C@@H](C3CCCCC3)O[C@@H]2c2ccc(Cl)cc2)O1,12.4% (inactive),
O=C(O)c1ccc(NC(=O)c2ccc(COc3ccc(Cl)cc3)o2)cc1,-28.6% (inactive),
COc1cc(OC)c2c(-c3cccc(-c4cccc(N)c4)c3)cc(=O)oc2c1,,6.51 µM (active)
O=C(COc1ccc(S(=O)(=O)N2CCCC2)cc1[N+](=O)[O-])N1CCCCC1,3.38% (inactive),
CC1(C(=O)Nc2cccc3c2CCCC3)CCN1C(=O)C1(c2ccccc2)CC1 (centres undefined),-21.9% (inactive),
Cc1cc(C)c2c(=O)n3c(nc2c1)C(CC(C)C)NC(=O)c1cc2ccccc2cc1-3 (centres undefined),4.37% (inactive),
CC1Cc2[nH][nH]c(=O)c2C(C2CCCC2)O1 (centres undefined),3.75% (inactive),
CC(C)(C)Cc1c(C2CCCCC2)nc2ccc(Br)cn12,-24.8% (inactive),
COc1cccc(/C=N/NC(=O)c2[nH]nc3c2CCc2ccccc2-3)c1O,,2.59 µM (active)
Oc1cc2c(cc1O)CN(C(=S)NCCc1ccc(Cl)cc1)CCC2,,31.6 µM (active)
COc1ccc(C(=O)C2CCCN(Cc3ccc4nonc4c3)C2)c(C)c1 (centres undefined),-10.5% (inactive),
OC(CNCC1CCCO1)Cn1c2ccc(Br)cc2c2cc(Br)ccc21 (centres undefined),,20.6 µM (active)
CCc1nnc(NC(=O)c2cc(S(=O)(=O)N3CCCCC3)ccc2C)s1,4.89% (inactive),
Cc1cc(Br)ccc1NC(=O)CCCOc1cc(=O)n(C)c2ccccc12,-24.6% (inactive),
O=C(Nc1ccc(C(=O)N2CCOCC2)cc1)Nc1cccc(C(F)(F)F)c1,3.58% (inactive),
